Results on seven compounds are retold here after PubChem BioAssay (Tox21).

Assay [1] can be described thus: Nuclear factor erythroid 2-related factor 2/antioxidant responsive element (Nrf2/ARE) small molecule agonists: qHTS cell viability counter screen in human keratinocytes (AID 1919968; active = well fitted curve in the direction sought with a large enough effect in the repeat runs; an effect the other way counts as inactive or inconclusive; note: nearly all actives have a fitted effect of over 55% in size; note: potency is the fitted concentration of half-maximal effect). The procedure, abridged: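 CellTiter-Fluor fluorescence, read 1 h after reagent, gave viability in the same wells as the ARE-luciferase assay. KeratinoSens cells (1,500/well) had 23 h compound exposure at 37 C/5% CO2 following 5 h plating.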

A short description of assay [2]: Nuclear factor erythroid 2-related factor 2/antioxidant responsive element (Nrf2/ARE) small molecule agonists: luciferase reporter gene qHTS assay in human keratinocytes (AID 1919969). Note: nearly all actives have a fitted effect of over 35% in size. Note: potency is the fitted concentration of half-maximal effect.
Assay [3] concerns the target Gonadotropin-releasing hormone receptor (Homo sapiens) (UniProt P30968). Kind of assay: Human gonadotropin-releasing hormone receptor (GnRHR) small molecule agonists, calcium flux assay in GnRHR-HEK293 cells (AID 1920063). Note: nearly all actives have a fitted effect of over 35% in size. Note: potency is the fitted concentration of half-maximal effect. The procedure, abridged: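 Agonist mode: compounds at 15 concentrations, in triplicate, went onto calcium dye-loaded GnRHR-HEK293 cells. Intracellular calcium was then followed as 480/540 nm fluorescence at 1 s intervals over 3 min.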

The target of assay [4] is KiSS-1 receptor (Homo sapiens) (UniProt Q969F8). Kind of assay: Human kisspeptin (KISS1R) small molecule agonists, calcium flux assay in KISS1R-HEK293 cells (AID 1920064; active = well fitted curve in the direction sought with a large enough effect in the repeat runs; an effect the other way counts as inactive or inconclusive; note: potency is the fitted concentration of half-maximal effect). The method, boiled down: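 Agonist mode: intracellular calcium rise tracked at 1 s intervals over 3 min (480/540 nm) immediately after compound addition to dye-loaded KISS1R-HEK293 stable cells. Each compound tested at 15 concentrations in triplicate.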

The nature of assay [5]: G protein-coupled receptor (GPCR) small molecule agonists, calcium flux assay: HEK293 wild type cell line counter screen (AID 1920065). Note: potency is the fitted concentration of half-maximal effect. The method, boiled down: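 Calcium flux counter screen: compound added in agonist mode at 15 concentrations in triplicate to dye-loaded parental HEK293 cells. Fluorescence (480/540) read kinetically for 3 min; ATP served as positive control.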

The nature of assay [6]: p53 small molecule agonists, cell-based qHTS assay with human liver microsomes: qHTS cell viability counter screen (AID 1963579). Note: nearly all actives have a fitted effect of over 45% in size. The procedure, abridged: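 HLM-supplemented (0.5 mg/mL final) and NADPH-supplemented (0.5 mg/mL final) p53RE-bla cultures, 4,000 cells per well, were dosed with compounds in DMSO for 16 h at 37 C; luminescent ATP detection (CellTiter-Glo, 30 min, room temperature) quantified surviving cells.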

Assay [7] can be described thus: p53 small molecule agonists, cell-based qHTS assay with rat liver microsomes: qHTS cell viability counter screen (AID 1963580). Note: nearly all actives have a fitted effect of over 45% in size. The method, boiled down: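 Luminescent ATP readout (CellTiter-Glo, 30 min at room temperature) reports viability of p53RE-bla HCT-116 cells after 16 h at 37 C with test compounds under metabolic activation by rat liver microsomes and NADPH at 0.5 mg/mL final each.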

Assay [8] is described as follows: p53 small molecule agonists, cell-based qHTS assay: qHTS cell viability counter screen (AID 1963581). Note: nearly all actives have a fitted effect of over 45% in size. The method, boiled down:
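Counter screen read by CellTiter-Glo luminescence (ATP content, 30 min at room temperature), run in the same wells as the beta-lactamase reporter read. HCT-116 p53RE-bla cells saw compounds for 16 h at 37 C.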

The target of assay [9] is 5-hydroxytryptamine receptor 2A (Homo sapiens) (UniProt P28223). Kind of assay: 5-hydroxytryptamine receptor 2A (HTR2A) small molecule antagonists, cell-based qHTS assay (AID 1963586). Note: nearly all actives have a fitted effect of over 45% in size. The procedure, abridged:
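CHO cells stably expressing human HTR2A were plated for 18 h at 37 C, then loaded with calcium dye for 1 h. Compounds were preincubated 5 min at room temperature before DOI (4 nM solution) was added. Kinetic fluorescence was read for 3 min.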

For assay [10] the target is unchanged. Kind of assay: 5-hydroxytryptamine receptor 2A (HTR2A) small molecule agonists, cell-based qHTS assay (AID 1963587). Note: nearly all actives have a fitted effect of over 30% in size. Note: potency is the fitted concentration of half-maximal effect. The method, boiled down:
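HTR2A-CHO cells, plated 18 h at 37 C/5% CO2, dye-loaded 1 h at 37 C; compounds in DMSO added by pin tool (agonist mode). Intracellular calcium flux read as kinetic fluorescence on FDSS over 2 min at 1 s intervals.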

Assay [11] concerns the target Muscarinic acetylcholine receptor M1 (Homo sapiens) (UniProt P11229). In words: Cholinergic receptor muscarinic 1 (CHRM1) small molecule antagonists, cell-based qHTS assay (AID 1963588). Note: nearly all actives have a fitted effect of over 40% in size. The method, boiled down: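 Compounds were tested at 15 concentrations in three independent runs. Dye-loaded CHRM1-CHO cells were exposed 5 min at room temperature before stimulation by acetylcholine added at 50nM. Intracellular calcium was read kinetically on FDSS for 3 min.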

The target is the same in assay [12]. In words: Cholinergic receptor muscarinic 1 (CHRM1) small molecule agonists, cell-based qHTS assay (AID 1963589). Note: nearly all actives have a fitted effect of over 35% in size. Note: potency is the fitted concentration of half-maximal effect. The procedure, abridged: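 Agonist-mode calcium-flux screen: compounds at 15 concentrations, three independent runs, were pin-transferred onto dye-loaded human CHRM1-CHO cells. Fluorescence was then recorded kinetically every second over minutes.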

Assay [13] is described as follows: cAMP Responsive Elements (CRE) small molecule agonists, cell-based qHTS assay (AID 1963590). The method, boiled down:
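Agonist mode: compound added to CRE-bla HEK 293T cells (2,000/well, 18 h after plating) for 3 h at 37 C/5% CO2. Reporter activity detected via FRET beta-lactamase substrate, 2 h room-temperature loading.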

A short description of assay [14]: cAMP Responsive Elements (CRE) small molecule antagonists, cell-based qHTS assay (AID 1963591; active = well fitted inhibition curve with a large enough effect in the signal ratio in the repeat runs, not every such curve was filed as active; the % refers to the signal ratio). The method, boiled down:
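Antagonist mode: compounds are added alongside the adenylyl cyclase activator NKH477 (0.25 uM final) to CRE-bla HEK293T cells for 3 h. LiveBLAzer FRET substrate, 2 h at room temperature, reports bla expression.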

The target of assay [15] is Beta-2 adrenergic receptor (Homo sapiens) (UniProt P07550). In words: Adrenergic beta2 receptor (ADRB2) small molecule antagonists, cell-based qHTS assay (AID 1963592). Note: nearly all actives have a fitted effect of over 50% in size. Note: potency is the fitted concentration of half-maximal effect. The procedure, abridged: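 Assay format: CHO-ADRB2 cells, 18-20hr seeding at 37C/5% CO2, then compound plus 1nM isoproterenol agonist mix for 0.5hr RT. Homogeneous time-resolved fluorescence cAMP detection after 1hr, expressed as 665/615 nm ratio.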

The target is the same in assay [16]. In words: Adrenergic beta2 receptor (ADRB2) small molecule agonists, cell-based qHTS assay (AID 1963593).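 Note: CHO cells stably overexpressing human ADRB2.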 The method, boiled down: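 CHO cells stably over-expressing ADRB2 were plated overnight at 37C, then dosed with compounds plus a stimulation mix containing 100uM IBMX and 25uM Ro-20-1724 for 0.5hr at room temperature. cAMP was measured by HTRF competition, 1hr.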

Assay [17] concerns the target D(2) dopamine receptor (Homo sapiens) (UniProt P14416). In words: Dopamine D2 receptor (DRD2) small molecule agonists, cell-based qHTS assay (AID 1963594). Note: nearly all actives have a fitted effect of over 35% in size. Note: potency is the fitted concentration of half-maximal effect. The method, boiled down: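 HEK293 cells stably expressing DRD2 were cultured 24 h at 37 C, then given Ro20-1724 (0.1 mM final) and compounds for 10 min at room temperature. NKH477 (200nM) was then added for 30 min. cAMP was read by HTRF.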

For assay [18] the target is unchanged. In words: Dopamine D2 receptor (DRD2) small molecule antagonists, cell-based qHTS assay (AID 1963595; active = well fitted inhibition curve with a large enough effect in the signal ratio in the repeat runs, with a control signal flat; the % refers to the signal ratio). The procedure, abridged:
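Readout: HTRF cAMP, cAMP-d2 competing with cellular cAMP for anti-cAMP cryptate, read after 1 h. Cells: DRD2-HEK293. Conditions: 0.1 mM Ro20-1724, 12 nM quinpirole, 200 nM NKH477, 30 min RT.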

Structures are written as SMILES. Several values for one entry are separate records, joined by “and”; a condition that tells them apart may be missing. Identical values can stand only once. Inconclusive results are not listed. Activity calls are given as the source filed them. Unless noted, calls come from the whole dose curve.

Chain of Gonadotropin-releasing hormone receptor (Homo sapiens) (P30968 whole entry, looked up): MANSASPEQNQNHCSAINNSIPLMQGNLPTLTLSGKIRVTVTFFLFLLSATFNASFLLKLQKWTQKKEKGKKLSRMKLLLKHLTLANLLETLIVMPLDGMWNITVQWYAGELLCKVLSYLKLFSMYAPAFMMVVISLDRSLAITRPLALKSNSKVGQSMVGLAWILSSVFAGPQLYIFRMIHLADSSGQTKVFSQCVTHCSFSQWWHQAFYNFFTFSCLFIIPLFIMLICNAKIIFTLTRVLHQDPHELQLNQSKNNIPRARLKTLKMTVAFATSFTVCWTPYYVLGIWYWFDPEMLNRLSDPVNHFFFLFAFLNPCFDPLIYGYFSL
Chain of KiSS-1 receptor (Homo sapiens) (Q969F8 whole entry, looked up): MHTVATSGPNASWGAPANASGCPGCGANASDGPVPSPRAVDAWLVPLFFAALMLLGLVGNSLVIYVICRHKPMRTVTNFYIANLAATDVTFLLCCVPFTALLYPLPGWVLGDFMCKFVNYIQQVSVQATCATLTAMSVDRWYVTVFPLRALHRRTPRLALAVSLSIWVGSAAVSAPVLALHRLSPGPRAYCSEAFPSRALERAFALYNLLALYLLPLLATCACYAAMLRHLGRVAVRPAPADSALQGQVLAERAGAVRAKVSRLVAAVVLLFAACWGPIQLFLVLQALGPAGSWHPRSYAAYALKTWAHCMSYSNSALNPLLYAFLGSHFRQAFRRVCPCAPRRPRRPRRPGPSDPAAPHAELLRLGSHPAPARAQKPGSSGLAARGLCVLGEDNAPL
Chain of Muscarinic acetylcholine receptor M1 (Homo sapiens) (P11229 whole entry, looked up): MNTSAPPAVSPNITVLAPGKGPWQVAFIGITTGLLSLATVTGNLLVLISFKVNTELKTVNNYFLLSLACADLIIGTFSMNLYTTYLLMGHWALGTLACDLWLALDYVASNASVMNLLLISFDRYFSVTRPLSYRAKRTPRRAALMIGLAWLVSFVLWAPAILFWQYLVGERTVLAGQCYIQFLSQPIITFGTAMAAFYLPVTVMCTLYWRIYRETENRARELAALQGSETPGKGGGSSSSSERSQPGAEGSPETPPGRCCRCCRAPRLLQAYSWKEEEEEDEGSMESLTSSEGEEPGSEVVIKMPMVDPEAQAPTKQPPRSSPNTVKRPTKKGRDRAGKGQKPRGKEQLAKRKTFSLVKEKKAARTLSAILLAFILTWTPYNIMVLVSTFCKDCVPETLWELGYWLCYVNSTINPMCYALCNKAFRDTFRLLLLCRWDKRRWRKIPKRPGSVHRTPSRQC
Chain of 5-hydroxytryptamine receptor 2A (Homo sapiens) (P28223 whole entry, looked up): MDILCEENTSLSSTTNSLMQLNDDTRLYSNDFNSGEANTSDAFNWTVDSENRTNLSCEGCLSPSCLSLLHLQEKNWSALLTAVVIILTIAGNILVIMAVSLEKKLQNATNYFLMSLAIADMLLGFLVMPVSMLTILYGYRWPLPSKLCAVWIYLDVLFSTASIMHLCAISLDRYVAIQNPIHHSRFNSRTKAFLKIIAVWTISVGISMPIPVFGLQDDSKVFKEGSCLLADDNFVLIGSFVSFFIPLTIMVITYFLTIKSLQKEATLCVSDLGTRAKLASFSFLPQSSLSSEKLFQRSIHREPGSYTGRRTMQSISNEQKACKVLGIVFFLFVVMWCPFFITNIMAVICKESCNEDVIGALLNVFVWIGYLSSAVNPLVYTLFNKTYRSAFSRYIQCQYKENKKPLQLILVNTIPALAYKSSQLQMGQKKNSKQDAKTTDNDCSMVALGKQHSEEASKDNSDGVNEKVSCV
Chain of D(2) dopamine receptor (Homo sapiens) (P14416 whole entry, looked up): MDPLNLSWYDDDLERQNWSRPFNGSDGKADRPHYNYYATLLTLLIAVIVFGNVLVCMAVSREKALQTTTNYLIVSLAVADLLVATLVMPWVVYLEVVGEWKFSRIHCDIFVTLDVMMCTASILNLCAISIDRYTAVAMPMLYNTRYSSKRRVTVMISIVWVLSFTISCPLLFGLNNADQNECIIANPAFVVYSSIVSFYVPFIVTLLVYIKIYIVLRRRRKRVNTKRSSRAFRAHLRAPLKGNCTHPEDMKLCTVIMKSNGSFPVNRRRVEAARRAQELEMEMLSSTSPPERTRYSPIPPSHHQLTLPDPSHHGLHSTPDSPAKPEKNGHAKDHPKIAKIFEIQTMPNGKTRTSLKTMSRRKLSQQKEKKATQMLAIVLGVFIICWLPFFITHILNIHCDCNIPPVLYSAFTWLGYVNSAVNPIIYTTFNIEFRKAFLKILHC
Chain of Beta-2 adrenergic receptor (Homo sapiens) (P07550 whole entry, looked up): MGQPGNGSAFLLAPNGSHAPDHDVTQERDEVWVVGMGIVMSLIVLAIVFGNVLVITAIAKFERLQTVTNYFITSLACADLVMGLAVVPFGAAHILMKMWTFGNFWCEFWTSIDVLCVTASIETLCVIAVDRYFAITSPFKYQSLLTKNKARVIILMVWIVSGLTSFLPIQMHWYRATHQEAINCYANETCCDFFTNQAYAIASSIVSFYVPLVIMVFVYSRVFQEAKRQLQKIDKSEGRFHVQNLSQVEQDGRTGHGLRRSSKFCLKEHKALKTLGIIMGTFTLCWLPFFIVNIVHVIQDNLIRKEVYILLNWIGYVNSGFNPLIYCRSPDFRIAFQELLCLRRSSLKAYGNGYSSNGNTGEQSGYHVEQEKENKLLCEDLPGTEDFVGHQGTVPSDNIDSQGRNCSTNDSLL

As to `CC(C)CC(C)O` (stereo not given), the Potency result in [1], in [2], in assay [3], in [4], in assay [5] and in assay [6] was “inactive” in each case. In addition, the Potency entry in assay [7], in assay [8], in [9], in [10], in [11] and in [12] was “inactive” throughout. The Potency entry in [13], in assay [14], in assay [15], in assay [16], in assay [17] and in assay [18] was “inactive” each time.
Consider `NC[C@H](O)c1ccc(O)c(O)c1`, for which the Potency result in [1], in assay [2], in assay [4], in assay [5], in assay [6] and in assay [7] was “inactive” in each case. The Potency result in assay [8], in assay [9], in assay [10], in assay [11], in assay [12] and in assay [14] was “inactive” in each case. In addition, the Potency was 19 µM (active) in assay [3] and 16.6 µM (active) in [17].
In the case of `C=CC(C)(O)CCC=C(C)C` (stereo not given), the Potency entry in assay [1], in assay [2], in [3], in assay [4], in assay [5] and in assay [6] was “inactive” throughout. The Potency result in [7], in [8], in assay [9], in [10], in assay [11] and in [12] was “inactive” throughout. Besides, the Potency entry in assay [14], in assay [15], in assay [17] and in [18] was “inactive” throughout.
For the compound `C[C@@H]1CC(=O)NN=C1c1ccc(NN=C(C#N)C#N)cc1`, the Potency was 11.9 µM (active) and 21.1 µM (active) in assay [1]; 23.7 µM (active) and 26.6 µM (active) in [2]. Moreover, the Potency result in assay [3], in assay [4], in assay [5], in assay [6], in assay [7] and in assay [8] was “inactive” throughout. Moreover, the Potency result in assay [9], in assay [10], in assay [11], in assay [12], in [15] and in [17] was “inactive” in each case.
Take `CC(C)(C)c1cc(Cc2cc(C(C)(C)C)c(O)c(C(C)(C)C)c2)cc(C(C)(C)C)c1O`: the Potency result in assay [1], in assay [2], in assay [3], in assay [4], in assay [5] and in assay [6] was “inactive” in each case. Moreover, the Potency result in [7], in assay [8], in [9], in assay [10], in assay [11] and in [12] was “inactive” in each case. For the same compound, the Potency entry in [13], in assay [15], in assay [16], in assay [17] and in assay [18] was “inactive” each time.
For the compound `O=C1OC2(c3ccccc31)c1cc(Br)c(O)c(Br)c1Oc1c2cc(Br)c(O)c1Br`, the Potency entry in assay [1], in assay [2], in assay [6], in assay [7], in assay [8] and in [9] was “inactive” in each case. In addition, the Potency result in [11] is “inactive”. The Potency was 31.4 µM (active) and 14.2 µM (active) and 15.1 µM (active) in assay [3]; 39.5 µM (active) and 44.9 µM (active) and 23.9 µM (active) in [4]; 35.2 µM (active) and 35.7 µM (active) and 16.9 µM (active) in assay [5]; 22.2 µM (active) and 1.59 µM (active) and 19 µM (active) in assay [10]; 19.8 µM (active) and 22.5 µM (active) and 21.3 µM (active) in assay [12]; 62 µM (active) and 62.8 µM (active) and 21.1 µM (active) in assay [15]. Further, the Potency in assay [17] is 62 µM (active) and 60.5 µM (active) and 29.8 µM (active).
With `O=C(O)c1ccc(C(=O)O)c(C(=O)O)c1`, the Potency result in assay [1], in assay [2], in assay [3], in assay [4], in [5] and in assay [6] was “inactive” in each case. The Potency entry in assay [7], in assay [8], in assay [9], in [10], in assay [11] and in [12] was “inactive” in each case. The Potency entry in [13], in [14], in assay [15], in assay [17] and in [18] was “inactive” in each case.
